Experimental data as given in PubChem BioAssay (NCATS).
Inconclusive results are not listed. Entries that show only a call come without a potency. The source made the active and inactive calls. The call rests on the fitted dose curve; in most records, active means well fitted curve in the direction sought with a large enough effect; inconclusive means small, poorly fitted or top-dose-only effect, or another doubt; inactive means no such curve, though single readings can be large; an effect the other way counts as inactive or inconclusive.

Columns and labels:
[1] = Primary qHTS for inhibitors of nuclear receptor binding SET domain protein 2 (NSD2) in an isogenic RCH-ACV NSD2 p.E1099K mutant (9B) (AID 1645876); settings: RCH-ACV NSD2 E1099K (9B) viability, CellTiter-Glo, 72 h; series mostly up to 44.9 µM; further: nearly all actives have a fitted effect of over 70% in size
[2] = Primary qHTS for inhibitors of nuclear receptor binding SET domain protein 2 (NSD2) in an RCH-ACV wild type WT cells (2C) (AID 1645877); settings: RCH-ACV (leukaemia line) NSD2 WT (2C) viability, CellTiter-Glo, 72 h; series mostly up to 44.9 µM; further: nearly all actives have a fitted effect of over 70% in size
[3] = molecular target: Catechol O-methyltransferase (Homo sapiens) (UniProt P21964); test: Confirmatory Screen for Target Class Profiling of Small Molecule Inhibitors of Methyltransferases (AID 1745852); settings: MTase-Glo luminescence, SAH detection, recombinant enzyme; measured here: COMT max response; stronger effect = lower value
[4] = molecular target: Guanidinoacetate N-methyltransferase (Homo sapiens) (UniProt Q14353); test: as above; settings: MTase-Glo luminescence, SAH detection, recombinant enzyme; activity change, negative = inhibition: at 57.3 µM (top of the series) unless noted
[5] = molecular target: Nicotinamide N-methyltransferase (Homo sapiens) (UniProt P40261); test: as above; settings: MTase-Glo luminescence, SAH detection, recombinant enzyme; measured here: NNMT max response; stronger effect = lower value
[6] = molecular target: Phenylethanolamine N-methyltransferase (Homo sapiens) (UniProt P11086); test: as above; settings: MTase-Glo luminescence, SAH detection, recombinant enzyme; measured here: PNMT max response; stronger effect = lower value
[7] = molecular target: Rap guanine nucleotide exchange factor 3 (Homo sapiens) (UniProt O95398); test: Confirmatory qHTS for antagonist of cAMP-regulated guanine nucleotide exchange factor 3 (EPAC1) (AID 1645880); settings: EPAC1 Rap1B-BODIPY-GDP exchange, fluorescence; further: potency means the concentration at half of the fitted maximal effect; nearly all actives have a fitted effect of over 55% in size
Summary of the method: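 Nucleotide exchange uses 100 nM EPAC1, 250 nM RAP1B-BODIPY-GDP and 50 uM GDP, with compounds in a concentration-titration series. After 5 min at room temperature, fluorescence (480 nm ex/540 nm em) is read every 5 min for 30 min. Data are normalized to control ATA and DMSO.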

[8] = molecular target: Rap guanine nucleotide exchange factor 3 (Homo sapiens) (UniProt O95398); test: Confirmatory qHTS for agonist of cAMP-regulated guanine nucleotide exchange factor 3 (EPAC1) (AID 1645881); settings: EPAC1 Rap1B BODIPY-GDP exchange fluorescence, 100% = cAMP control response; series mostly up to 154 µM;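 further: EPAC1 catalysed release of BODIPY-GDP from Rap1B seen as fluorescence loss; nearly all actives have a fitted effect of over 75% in size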
[9] = molecular target: Rap guanine nucleotide exchange factor 4 (Homo sapiens) (UniProt Q8WZA2); test: Confirmatory qHTS for agonist of cAMP-regulated guanine nucleotide exchange factor 4 (EPAC2) (AID 1645884); settings: EPAC2 GEF activity, Rap1B-BODIPY-GDP fluorescence, percent relative to cAMP agonist control; series mostly up to 154 µM;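 further: nucleotide exchange releases bodipy-GDP from Rap1 and this lowers its fluorescence; nearly all actives have a fitted effect of over 65% in size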
[10] = molecular target: Rap guanine nucleotide exchange factor 3 (Homo sapiens) (UniProt O95398); test: Counterscreen qHTS for antagonist of cAMP-regulated guanine nucleotide exchange factor 3 (EPAC1) (AID 1645888); settings: Rap1B-BODIPY-GDP nucleotide exchange, fluorescence; series mostly up to 154 µM;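 further: fluorescence loss as bound BODIPY-GDP is released from Rap1B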
Summary of the method: (§1)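 Measured: fluorescence of BODIPY-GDP bound to Rap1B, which falls as exchange proceeds. Conditions include 50 uM competing GDP, 5 and 30 min reads, and a later cAMP challenge for antagonist detection.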

[11] = molecular target: Rap guanine nucleotide exchange factor 3 (Homo sapiens) (UniProt O95398); test: Counterscreen qHTS for agonist of cAMP-regulated guanine nucleotide exchange factor 3 (EPAC1) (AID 1645889); settings: EPAC1 Rap1B-BODIPY-GDP exchange, fluorescence; series mostly up to 154 µM; further: nearly all actives have a fitted effect of over 40% in size
Summary of the method: as §1

Sequence of Nicotinamide N-methyltransferase (Homo sapiens) (P40261 whole entry, looked up): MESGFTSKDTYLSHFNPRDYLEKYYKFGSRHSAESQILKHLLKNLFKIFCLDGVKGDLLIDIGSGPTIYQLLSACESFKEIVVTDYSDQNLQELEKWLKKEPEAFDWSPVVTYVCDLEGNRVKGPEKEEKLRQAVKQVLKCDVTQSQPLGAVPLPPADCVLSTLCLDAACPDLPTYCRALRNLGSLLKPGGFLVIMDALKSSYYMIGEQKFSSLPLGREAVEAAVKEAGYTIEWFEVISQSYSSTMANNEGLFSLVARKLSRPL
Sequence of Rap guanine nucleotide exchange factor 3 (Homo sapiens) (O95398 whole entry, looked up): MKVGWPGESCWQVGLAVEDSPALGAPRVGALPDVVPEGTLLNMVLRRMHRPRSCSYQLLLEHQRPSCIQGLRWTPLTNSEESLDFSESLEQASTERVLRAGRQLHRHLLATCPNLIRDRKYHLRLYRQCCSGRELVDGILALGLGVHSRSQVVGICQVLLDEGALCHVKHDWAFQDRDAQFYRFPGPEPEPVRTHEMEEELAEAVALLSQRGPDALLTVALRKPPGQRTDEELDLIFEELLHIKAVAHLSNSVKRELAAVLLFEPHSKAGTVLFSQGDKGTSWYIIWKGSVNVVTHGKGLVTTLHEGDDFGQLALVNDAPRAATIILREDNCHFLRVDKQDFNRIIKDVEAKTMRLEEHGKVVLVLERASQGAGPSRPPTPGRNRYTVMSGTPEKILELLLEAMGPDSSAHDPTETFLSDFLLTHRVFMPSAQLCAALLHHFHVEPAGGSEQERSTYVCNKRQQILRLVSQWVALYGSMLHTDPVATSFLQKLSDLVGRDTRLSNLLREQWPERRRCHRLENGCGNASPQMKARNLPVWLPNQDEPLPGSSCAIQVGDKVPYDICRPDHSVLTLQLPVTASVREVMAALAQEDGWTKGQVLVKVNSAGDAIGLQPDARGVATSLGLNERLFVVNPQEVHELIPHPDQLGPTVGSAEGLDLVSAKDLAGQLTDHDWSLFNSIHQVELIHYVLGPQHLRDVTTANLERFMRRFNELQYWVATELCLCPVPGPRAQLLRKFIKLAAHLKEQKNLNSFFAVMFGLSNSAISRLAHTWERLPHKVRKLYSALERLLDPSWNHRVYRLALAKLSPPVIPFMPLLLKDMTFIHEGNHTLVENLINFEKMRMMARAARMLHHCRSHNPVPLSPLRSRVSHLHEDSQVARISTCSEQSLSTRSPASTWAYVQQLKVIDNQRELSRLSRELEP
Sequence of Catechol O-methyltransferase (Homo sapiens) (P21964 whole entry, looked up): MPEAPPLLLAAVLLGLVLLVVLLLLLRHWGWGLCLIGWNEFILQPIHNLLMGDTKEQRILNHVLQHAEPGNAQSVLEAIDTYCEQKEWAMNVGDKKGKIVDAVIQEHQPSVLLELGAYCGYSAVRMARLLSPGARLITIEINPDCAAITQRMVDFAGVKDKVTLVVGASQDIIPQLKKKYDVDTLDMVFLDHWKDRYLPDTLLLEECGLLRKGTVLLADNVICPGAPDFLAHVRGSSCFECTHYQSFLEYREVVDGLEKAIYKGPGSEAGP
Sequence of Phenylethanolamine N-methyltransferase (Homo sapiens) (P11086 whole entry, looked up): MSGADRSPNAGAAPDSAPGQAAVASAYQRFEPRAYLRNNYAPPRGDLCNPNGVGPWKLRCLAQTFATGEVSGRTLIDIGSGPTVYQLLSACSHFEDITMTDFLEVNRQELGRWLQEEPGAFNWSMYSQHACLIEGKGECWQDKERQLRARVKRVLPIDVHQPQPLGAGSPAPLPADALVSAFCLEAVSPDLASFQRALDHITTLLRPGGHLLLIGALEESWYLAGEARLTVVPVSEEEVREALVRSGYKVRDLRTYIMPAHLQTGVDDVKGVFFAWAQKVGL
Sequence of Rap guanine nucleotide exchange factor 4 (Homo sapiens) (Q8WZA2 whole entry, looked up): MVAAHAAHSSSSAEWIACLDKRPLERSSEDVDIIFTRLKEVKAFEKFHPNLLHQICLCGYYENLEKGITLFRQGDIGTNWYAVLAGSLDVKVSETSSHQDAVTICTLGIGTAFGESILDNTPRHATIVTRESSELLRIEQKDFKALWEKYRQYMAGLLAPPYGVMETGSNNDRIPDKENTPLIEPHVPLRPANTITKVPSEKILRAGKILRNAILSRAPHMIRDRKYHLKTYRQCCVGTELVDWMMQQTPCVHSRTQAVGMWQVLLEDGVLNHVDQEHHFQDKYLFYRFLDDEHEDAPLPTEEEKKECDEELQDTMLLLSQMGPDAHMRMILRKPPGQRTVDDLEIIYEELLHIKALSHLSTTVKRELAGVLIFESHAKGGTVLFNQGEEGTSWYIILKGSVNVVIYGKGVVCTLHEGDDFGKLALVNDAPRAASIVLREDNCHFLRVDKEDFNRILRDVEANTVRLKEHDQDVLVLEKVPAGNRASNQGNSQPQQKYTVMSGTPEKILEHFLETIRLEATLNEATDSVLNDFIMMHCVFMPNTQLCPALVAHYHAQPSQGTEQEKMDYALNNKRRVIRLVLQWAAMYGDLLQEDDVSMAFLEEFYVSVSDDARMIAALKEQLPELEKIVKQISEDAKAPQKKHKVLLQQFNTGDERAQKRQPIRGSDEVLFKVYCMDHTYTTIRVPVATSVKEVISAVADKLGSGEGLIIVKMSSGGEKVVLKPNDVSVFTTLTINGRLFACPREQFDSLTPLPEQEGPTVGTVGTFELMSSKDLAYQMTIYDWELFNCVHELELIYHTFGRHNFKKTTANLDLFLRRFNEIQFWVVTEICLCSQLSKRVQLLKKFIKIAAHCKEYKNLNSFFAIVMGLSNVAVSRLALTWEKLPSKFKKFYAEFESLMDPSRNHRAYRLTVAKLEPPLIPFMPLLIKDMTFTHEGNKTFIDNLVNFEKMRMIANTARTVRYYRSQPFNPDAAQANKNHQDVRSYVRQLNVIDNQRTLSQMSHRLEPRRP

CC12CC(O)C(O)C=C1c1cc(O)cc(O)c1C(=O)O2 (stereo not given)
Potency [1]: inactive | Potency [2]: inactive

CCC1OC(=O)C(C)CC(C)C(=O)/C(C)=C/C(C)C(=O)/C=C/C1(C)O (stereo not given)
Potency [1]: inactive | Potency [2]: inactive

COc1ccc2c(c1)N1C(=O)C[C@@]34C=CC[N@+]5([O-])CC[C@H]2[C@H](CC3)[C@@]145
Potency [1]: inactive | Potency [2]: inactive

COc1c(C)c(OCC(O)C(C)(C)O)cc2c1CNC2=O (stereo not given)
Potency [1]: inactive | Potency [2]: inactive

CC1CC2(O)OC(=O)C3=C2C(CCC3)[C@@]12C[C@@H](c1ccoc1)OC2=O (stereo not given in full)
Potency [1]: inactive | Potency [2]: inactive

CC(=O)NC1CC(=O)C23C(=O)NC(Cc4c[nH]c5ccccc45)C2C(C)=C(C)C(O)C3/C=C/CC(C)/C=C(/C)C(O)C1O (stereo not given)
Potency [1]: inactive | Potency [2]: inactive

Cc1c(O)cc2c(c1O)COC1(O)CCCOC21 (stereo not given)
Potency [1]: inactive | Potency [2]: inactive

CCC/C=C1\OC(=O)C2=C1CCC(O)C2O (stereo not given)
Potency [1]: inactive | Potency [2]: inactive

C=C1C(OC(C)=O)[C@@]23CCC4[C@](C)(C(=O)O)CCC[C@@]4(C)[C@]2(O)CC[C@H]1C3 (stereo not given in full)
Potency [1]: inactive | Potency [2]: inactive

O=C(O)CC1(O)C(=O)Nc2ccccc21 (stereo not given)
Potency [1]: inactive | Potency [2]: inactive | activity [3]: 0% | activity change, negative = inhibition [4]: 0% [at 85.7 µM] | activity [5]: 4.18% | activity [6]: -0.0725%

COc1cc(O)c2c(c1Cl)CC(C)OC2=O (stereo not given)
Potency [1]: inactive | Potency [2]: inactive

CCc1nnc(NS(=O)(=O)c2ccc(NC(=S)NC(=O)/C=C/c3ccc(F)cc3)cc2)s1
Potency [1]: inactive | Potency [2]: inactive | Potency [7]: 37.9 µM (active) | outcome [8]: inactive | outcome [9]: inactive | outcome [10]: inactive | outcome [11]: inactive

CC1CC(O)/C=C/C(O)/C=C\C(=O)O1 (stereo not given)
Potency [1]: inactive | Potency [2]: inactive

O=C(/C=C/c1ccccc1)OC[C@H]1O[C@@H](OC(=O)c2cc(O)c(O)c(O)c2)[C@H](O)[C@@H](O)[C@@H]1O
Potency [1]: inactive | Potency [2]: inactive | activity [3]: -76.6% | activity change, negative = inhibition [4]: -1.37% [at 29.8 µM] | activity [5]: -4.41% | activity [6]: -0.813%

COc1cc(/C=C/C(=O)OC[C@H]2O[C@@H](OC3CC(C)=C(C(=O)O)C(C)(C)C3)[C@H](O)[C@@H](O)[C@@H]2O)cc(OC)c1O (stereo not given in full)
Potency [1]: inactive | Potency [2]: inactive

CC1CC(=O)[C@]2(O)C(C(=O)OCCc3ccc(O)c(O)c3)=CO[C@@H](O[C@@H]3O[C@H](CO)[C@@H](O)[C@H](O)[C@H]3O)[C@H]12 (stereo not given in full)
Potency [1]: inactive | Potency [2]: inactive

OC[C@H]1O[C@@H](OCc2ccccc2)[C@H](O[C@@H]2OC[C@@H](O)[C@H](O)[C@H]2O)[C@@H](O)[C@@H]1O
Potency [1]: inactive | Potency [2]: inactive

O=C(O)Cc1cn([C@@H]2O[C@H](CO)[C@@H](O)[C@H](O)[C@H]2O[C@@H]2O[C@H](CO)[C@@H](O)[C@H](O)[C@H]2O)c2ccccc12
Potency [1]: inactive | Potency [2]: inactive

C[C@@H]1C[C@H]2OC(=O)[C@@]3(C)CCC[C@](C)(C23)[C@@]1(O)CCC1=CC(=O)OC1O (stereo not given in full)
Potency [1]: inactive | Potency [2]: inactive

CC1(C)OC(=O)C=C[C@@]2(C)C1CC(=O)[C@]1(C)C2CC[C@@]2(C)[C@H](c3ccoc3)OC(=O)[C@H]3O[C@]321 (stereo not given in full)
Potency [1]: inactive | Potency [2]: inactive

COC(=O)c1cc(OC)cc(OC)c1C(=O)c1c(OC)cc2c(c1O)C1CCC(O)C(C)(O2)O1 (stereo not given)
Potency [1]: inactive | Potency [2]: inactive

OCC1OC(Oc2cc(O)cc(/C=C/c3ccc(OC4OC(CO)C(O)C(O)C4O)cc3O)c2)C(O)C(O)C1O (stereo not given)
Potency [1]: inactive | Potency [2]: inactive

COC(=O)C(CC1(O)c2ccccc2N2C(=O)C(C)(C)N(O)C21)n1cnc2ccccc2c1=O (stereo not given)
Potency [1]: inactive | Potency [2]: inactive

CC1C2=CC(=O)OC2(O)CC2C1C(OC(=O)c1ccccc1)C(OC(=O)c1ccccc1)C1(O)C2(C)CCC(O)C1(C)C(=O)O (stereo not given)
Potency [1]: inactive | Potency [2]: inactive

COc1ccc(CCC(=O)c2c(O)cc(O[C@@H]3O[C@H](CO)[C@@H](O)[C@H](O)[C@H]3O[C@@H]3O[C@@H](C)[C@H](O)[C@@H](O)[C@H]3O)cc2O)cc1O
Potency [1]: inactive | Potency [2]: inactive

CC(C)C1CCC(CO)=CC1/C=C(\CO)C(=O)OCC1(O)CCC(C(C)C)C2C=C(C(=O)O)COC(=O)C21 (stereo not given)
Potency [1]: inactive | Potency [2]: inactive

CC(C)=CC1C[C@](C)(O)[C@@H]2[C@H]3CCC4[C@@]5(C)CC[C@H](O[C@@H]6OC[C@H](O)[C@H](O[C@@H]7O[C@H](CO[C@@H]8O[C@H](CO)[C@@H](O)[C@H](O)[C@H]8O)[C@@H](O)[C@H](O)[C@H]7O)[C@H]6O[C@@H]6O[C@@H](C)[C@H](O)[C@@H](O)[C@H]6O)C(C)(C)[C@@H]5CC[C@@]4(C)[C@@]34CO[C@@]2(C4)O1 (stereo not given in full)
activity change, negative = viability loss [1]: -4.74% [at 9.23 µM] (inactive) | activity change, negative = cell killing [2]: 3.17% [at 9.23 µM] (inactive)

CCN=C1N[C@@H]2[C@@H](O)[C@H](O)[C@@H](CO)O[C@@H]2S1
Potency [1]: inactive | Potency [2]: inactive

CC(=O)c1c(C)cccc1O[C@@H]1O[C@H](CO)[C@@H](O)[C@H](O)[C@H]1O
Potency [1]: inactive | Potency [2]: inactive | activity [3]: -68.9% | activity change, negative = inhibition [4]: -2.96% | activity [5]: -4.15% | activity [6]: -3.91%
